Each structure is given as a SMILES string. Inconclusive results are not listed. Entries that show only a call come without a potency. Activity calls are given as the source filed them. Calls follow the shape of the dose curve; as a rule, active = well fitted activation curve with a large enough effect; inconclusive = small, poorly fitted or top-dose-only effect; inactive = no such curve, though single readings can be large or run the other way.
Potency is read from the fitted curve at half-maximal effect.

A short description of the test: qHTS Assay for Identifying a Potential Treatment of Ataxia-Telangiectasia: Hit Validation.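 Also: phospho-KAP1 level by AlphaLISA as a proxy for ATM-like kinase activity.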 The settings on record: Ataxia-telangiectasia cell-based hit validation qHTS, in ATM-null A-T patient fibroblasts; series mostly up to 76.9 µM. Put shortly: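 hTERT-immortalized A-T patient fibroblasts (F2112) were dosed at up to 76.7 uM final for 60 min at 37C. After a further 30 min incubation, cells were lysed, and phospho-KAP1 was detected by AlphaLISA after 6 hr at 25C.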
In general terms: qHTS replaces the single test concentration by a dilution series.
As for `O=C(CNCc1cccs1)Nc1cc(S(=O)(=O)N2CCCC2)ccc1Cl`, the Potency result was “inactive”.

As for `Cc1ccc(-c2noc(CCC(=O)NC3CCN(Cc4ccccc4)CC3)n2)cc1`, the Potency entry was “inactive”.

For the compound `O=C(O)CCCN1C(=O)/C(=C/C=C/c2ccco2)SC1=S`, the Potency result is “inactive”.

Turning to `COc1cc(CCC(=O)OCC(=O)N2CCc3ccccc32)cc(OC)c1OC`, the Potency entry was “inactive”.

Take `O=c1c2cc(Br)ccc2nc(-c2ccccc2)n1O`: the Potency result is “inactive”.

Turning to `CC(=O)Nc1ccc(S(=O)(=O)NCC2(N3CCOCC3)CCCCC2)cc1`, the Potency result was “inactive”.

Take `COCCCNC(=O)c1c[nH]c2ccc(S(=O)(=O)N(C)c3ccccc3C)cc2c1=O`: the Potency entry is “inactive”.

As to `CCS(=O)(=O)N1Cc2ccccc2CC1C(=O)Nc1cccc(OC)c1` (configuration not stated), the Potency result was “inactive”.

Turning to `CCC(Oc1ccccc1)C(=O)N(C)CC(=O)N(CC(C)C)c1c(N)n(CC(C)C)c(=O)[nH]c1=O` (configuration not stated), the Potency entry was “inactive”.

`Cc1cc(C)n2nc(C(=O)OCCOc3ccc(F)cc3)nc2n1`: the Potency is 58.2 µM (active).

`CC1CC(C)CN(C(=O)COC(=O)c2c[nH]c3ccccc23)C1` (configuration not stated): the Potency result is “inactive”.

As for `CC(C)NC(=O)c1ccc(COc2ccc(C(C)(C)C)cc2)o1`, the Potency result was “inactive”.

For `CN(C)C(=O)CN(C)S(=O)(=O)c1ccc(Cl)cc1`, the Potency entry is “inactive”.

As for `O=[N+]([O-])c1ccc(F)cc1F`, the Potency is 29.2 µM (active).

For the compound `CCOC(=O)CN(C(=O)CSc1nnc(COc2ccc(OC)cc2)n1CC)c1ccccc1`, the Potency entry is “inactive”.

As to `Cc1cc2c(c(=O)o1)C(CCC1CCCCC1)C(C#N)=C(N)O2` (configuration not stated), the Potency entry was “inactive”.

In the case of `COc1ccccc1NC(=O)C1CCCN(S(=O)(=O)c2ccc(-n3cnnn3)cc2)C1` (configuration not stated), the Potency entry is “inactive”.

In the case of `CC(C)OP(=O)(OC(C)C)C(O)c1ccc(N(C)C)cc1` (configuration not stated), the Potency result was “inactive”.

On to `O=C1NC(NS(=O)(=O)c2ccc(Cl)cc2)(C(F)(F)F)C(=O)N1CCc1ccccc1` (configuration not stated), for which the Potency entry is “inactive”.

As to `COc1ccc(C2c3ccc(O)cc3Oc3ncn(CC(C)C)c(=N)c32)cc1` (configuration not stated), the Potency entry is “inactive”.

With `COc1ccc(NS(=O)(=O)c2ccc(N3CC(O)=C(c4ccccc4)C3=N)cc2)cc1`, the Potency entry was “inactive”.

For `CCC[C@H]1CCCC/C=C\CCCC(=O)OCCN1C(=O)OC(C)(C)C`, the Potency result was “inactive”.

`CN(CCc1ccccn1)C(=O)c1cc(COc2ccc(F)cc2F)on1`: the Potency entry was “inactive”.

Regarding `COC(=O)c1ccncc1C(=O)Nc1ccc(Oc2ncc(C(F)(F)F)cc2Cl)cc1`, the Potency result is “inactive”.

As to `Cc1oc2c(c(C)cc3oc(=O)c(CC(=O)NCC(=O)NCC(=O)O)c(C)c32)c1C`, the Potency is 32.8 µM (active).

For the compound `N=c1ccn(Cc2ccc([N+](=O)[O-])cc2)cc1`, the Potency result is “inactive”.

Consider `CCS(=O)(=O)c1ccc(C(=O)Nc2ccccc2)c(Cl)c1Cl`, for which the Potency was 29.2 µM (active).

In the case of `COC1=C(N)C(=O)c2nc(-c3nc(C(=O)O)c(C)c(-c4ccc(OC)c(OC)c4O)c3N)ccc2C1=O`, the Potency result was “inactive”.

`Fc1ccc(C2=NOC(c3nnc(-c4ccccc4)o3)C2)cc1` (configuration not stated): the Potency entry is “inactive”.

As for `COc1ccccc1C(=O)NC(=O)Nc1cccc(Cl)c1`, the Potency entry was “inactive”.

In the case of `O=C(Nc1cnn(C23CC4CC(CC(C4)C2)C3)c1)c1cnn2cccnc12`, the Potency result was “inactive”.

On to `COc1ccc(CCn2c(S)nc3ccccc3c2=O)cc1`, for which the Potency is 26 µM (active).

Regarding `CN1C[C@@H]2C(c3ccccc3)C3(c4ccccc4)CC2(C3)[C@H]1c1ccccc1` (some centres not stated), the Potency was 18.4 µM (active).

For the compound `CCOC(=O)N1CCC(NC(=O)C2CCN(S(=O)(=O)c3cccc4cccnc34)CC2)CC1`, the Potency entry is “inactive”.

Turning to `CN(C)c1cc(Nc2ccc(O)cc2)c([N+](=O)[O-])c2nonc12`, the Potency entry is “inactive”.

Take `COc1cccc(CNCc2ccc(OC)c3ccccc23)c1OC`: the Potency entry was “inactive”.

In the case of `COc1ccc(CCNC(=O)C2CCN(S(=O)(=O)c3ccc(OC)c(OC)c3)CC2)cc1OC`, the Potency entry was “inactive”.

(Values after PubChem BioAssay AID493192 (National Center for Advancing Translational Sciences (NCATS), 2011).)
